Results as given in PubChem BioAssay (NCI).
“And” between values parts separate entries of the source, which are not always exact repeats. Equal values may be shown once. Compounds without any hit were thinned out: in the full panel of roughly 83,000, 20% have a hit.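 Plates (96-well) were seeded with cells, treated with compound at one concentration, and incubated for 48 hours before percent growth was determined.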 The source made the active and inactive calls.

The compounds below were run on HOP-92 NSCLC (assay: NCI-60 one-dose screen, 48 h (100 = growth as untreated, 0 = no growth, -100 = all killed)). Settings: 10 µM.
Protocol: Growth inhibition of the HOP-92 human Non-Small Cell Lung tumor cell line is measured as a screen for anti-cancer activity. Cells are grown in 96 well plates and exposed to the test compound for 48 hours. Compounds are tested at a single concentration, which is 10^-5 M for most compounds. The reported endpoint is percent growth (GI% or GIPRCNT), where numbers from 0 - 100% represent growth inhibition, and numbers from -100% - 0 represent cell death. For example, a value of 40 represents 60% growth inhibition. A value of 0 means no net growth occurred over the course of the experiment. A value of -40 indicates 40% of cells at the beginning of the experiment died by the end of the experiment. A value of -100 means all cells are dead at the end of the experiment.
NCI-60 Human Tumor Cell Lines Screen was performed using the standard one-dose NCI protocol, which is described in more detail at https://dtp.cancer.gov/discovery_development/nci-60/default.htm.
Compounds with GIPRCNT values below 10 were considered active. Activity score was based on GIPRCNT using the following formula: […]
Score is 0 for GIPRCNT values of 100 or above, 50 for GIPRCNT values of 0, and 100 for GIPRCNT values of -100.

SMILES	growth
Nc1cc(N)c(N)cc1N	115% (inactive)
N#CC(C#N)N=Nc1ccc(Cl)cc1	-15.1% (active)
CC[C@H](CC[C@@H](C)[C@H]1CC[C@H]2[C@@H]3CC=C4C[C@@H](O)CC[C@]4(C)[C@H]3CC[C@]12C)C(C)C	83.5% (inactive)
NC(Cc1c[nH]c2ccccc12)C(=O)O (stereo not given)	75.5% (inactive)
CC(C)NCC(O)c1ccc(O)c(O)c1 (stereo not given)	60.1% (inactive) and 59% (inactive) and 68.4% (inactive)
Cc1cc2ccccc2cn1	94.4% (inactive) and 101% (inactive)
CC(=O)Nc1ccc(S(N)(=O)=O)cc1	96.6% (inactive)
CC1=C/C(O)CC(=O)Cc2nc(co2)C(=O)N2CCC=C2C(=O)OC(C(C)C)C(C)/C=C\C(=O)NC/C=C\1 (stereo not given)	88.7% (inactive)
COc1ccc(C(=O)CC(c2ccccc2)C(C#N)c2ccccc2)cc1 (stereo not given)	67.8% (inactive)
C/C(=C\c1ccccc1)c1ccccn1	105% (inactive)
CCN(CCNS(C)(=O)=O)c1ccc(N)c(C)c1	84.4% (inactive)
c1ccc2c(c1)OC1OC2Oc2ccccc21	101% (inactive)
Cn1cnc([N+](=O)[O-])c1Sc1ncn[nH]1	101% (inactive)
O=C(Cc1ccccc1)c1ccc(O)c(Cl)c1	57.6% (inactive)
O=CN1CCCCC1	120% (inactive)
NC1CCC(C(=O)O)CC1 (stereo not given)	83.3% (inactive) and 91.7% (inactive)
Cc1cc(-c2cc(C)c(O)c(C)c2)cc(C)c1O	77.1% (inactive)
O=C(CO)C(O)C(O)C(O)C(O)CO (stereo not given)	116% (inactive) and 105% (inactive)
CCCCNc1ccc(Nc2ccccc2)cc1	63.7% (inactive)
Nc1ccc2c(O)cc(S(=O)(=O)O)cc2c1	80.9% (inactive)

SMILES	growth
O=C1c2c(O)ccc(O)c2C(=O)c2c(NCCNCCO)ccc(NCCNCCO)c21	-56.9% (active)
CCCCCCCCCCNC(=O)CI	-79% (active)
c1ccc(CNCCNCc2ccccc2)cc1	80.6% (inactive)
CCCCCCCCCCCCCCCCC(C(=O)O)C(O)(CC(=O)O)C(=O)O (stereo not given)	112% (inactive) and -1.67% (active)
O=C1C=C(Nc2ccccc2)c2ccccc2C1=O	89.7% (inactive)
COc1ccc(N/C=C/C2=[N+](C)c3ccccc3C2(C)C)c(OC)c1	69.5% (inactive)
O=C1CSC2=NCCN12	112% (inactive) and -2.23% (active)
CC(=O)NCC(=O)c1ccc([N+](=O)[O-])cc1	108% (inactive)
O=c1n(CC2CO2)c(=O)n(CC2CO2)c(=O)n1CC1CO1 (stereo not given)	75.9% (inactive)
CN(C)CC1CCCCCC(CN(C)C)C1=O (stereo not given)	73.2% (inactive)
CC(C)NC(=O)N/C=C(\C#N)C(N)=O	96.6% (inactive)
Fc1ccc([I+]c2ccc(F)cc2)cc1	67.8% (inactive)
CCc1cc(C)cc(O)c1	91.7% (inactive)
O=C1OC(C(O)C(O)CO)C(O)=C1O (stereo not given)	89.5% (inactive)
Brc1ccc(SSc2ccc(Br)cc2)cc1	98.4% (inactive)
Cc1ccc(=O)[nH]n1	85.1% (inactive)
O=C(O)CCCl	78.4% (inactive)
COc1cc(C(O)C2C(=O)OCC2C2(c3ccc4c(c3)OCO4)SCCCS2)cc(OC)c1OC (stereo not given)	77.8% (inactive)
CC(=O)OC(C)C(=O)NCC(C)O (stereo not given)	98% (inactive)
Nc1nc(N)c2[nH]cnc2n1	78.5% (inactive)
